Screening results (PubChem BioAssay)
Sampled rows, rich in hits. Any-hit rate of the full collection: about 7%.
PI5P4K alpha inh – inhibitors of human PI5P4K alpha; P48426; PI5P4Kalpha enzyme, ADP-Glo luminescence, 60 min; active compounds read low; max response, %; 330,000 compounds, 1.2% hits; AID 652105; active means max response of -50% or lower; inconclusive means between -30% and -50%; inactive means -30% or higher; further: value at the top dose of about 77 µM; on the % scale 0 is the no-effect control and ±100 the full control effect
Target sequence (P48426 whole entry, looked up): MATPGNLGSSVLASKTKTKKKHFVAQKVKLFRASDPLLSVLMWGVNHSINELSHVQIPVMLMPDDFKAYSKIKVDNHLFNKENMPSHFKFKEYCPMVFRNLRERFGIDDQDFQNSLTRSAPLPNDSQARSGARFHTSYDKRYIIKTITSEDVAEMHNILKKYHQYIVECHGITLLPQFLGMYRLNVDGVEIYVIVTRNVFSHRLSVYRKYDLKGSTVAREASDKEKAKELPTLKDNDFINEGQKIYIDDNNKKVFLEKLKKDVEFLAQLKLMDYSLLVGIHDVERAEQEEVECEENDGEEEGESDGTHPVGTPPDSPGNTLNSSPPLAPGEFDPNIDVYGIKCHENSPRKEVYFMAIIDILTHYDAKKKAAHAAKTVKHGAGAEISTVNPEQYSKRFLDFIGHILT
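PI5P4Kalpha ADP-Glo assay; 5 microM ATP final; 60 min RT reaction; HEPES pH 7.4/EGTA/CHAPS, 5% DMSO; controls lacking substrate or enzyme; luminescent end-point.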
PLK1 PBD inh – inhibitors of human PLK1 polo-box domain binding; P53350; Plk1 PBD binding of FITC phosphopeptide, fluorescence polarization; Potency, µM, without a hit: max response, negative = inhibition, usual class: inhibitors; 360,000 compounds, 2.8% hits; AID 720504; further: potency means the concentration at half of the fitted maximal effect; series mostly up to about 57 µM; on the % scale 0 is the no-effect control and ±100 the full control effect; nearly all actives have a fitted effect of over 65% in size
BAZ2B block – blocks human BAZ2B. Q9UIF8. AlphaScreen BAZ2B-H3K14Ac peptide displacement. Potency, µM (top dose mostly 114 µM), for inactives: top-dose activity change, negative = inhibition, hits mostly inhibitors. 360,000 compounds, 4.4% hits. AID 504333; further: potency means the concentration at half of the fitted maximal effect; on the % scale 0 is the no-effect control and ±100 the full control effect; nearly all actives have a fitted effect of over 60% in size
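BAZ2B (50 nM) with biotin-H3(5-23)K14Ac peptide (50 nM) in PBS pH 7.4, 0.01% Tween-20, preformed 30 min, then compound 30 min at room temperature; top concentration 110uM. AlphaScreen streptavidin donor/nickel chelate acceptor beads (10 ug/mL final), 20 min dark, signal read.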
HP1b binding inh – HP1-beta chromodomain-methylated histone interaction inhibition. Potency, µM (series often up to 114 µM), inactives show top-dose activity change, negative = inhibition, most hits filed as inhibitors. AlphaScreen HP1-beta / biotin-H3K9me3 peptide binding. P83916. AID 540317. 390,000 compounds, 0.56% hits; further: potency means the concentration at half of the fitted maximal effect; nearly all actives have a fitted effect of over 70% in size
Target sequence (P83916 whole entry, looked up): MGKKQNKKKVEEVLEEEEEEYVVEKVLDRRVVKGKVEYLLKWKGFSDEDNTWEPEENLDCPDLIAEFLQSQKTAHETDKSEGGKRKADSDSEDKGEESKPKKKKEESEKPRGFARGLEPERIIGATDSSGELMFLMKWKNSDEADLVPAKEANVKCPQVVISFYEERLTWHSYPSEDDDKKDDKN
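HP1-beta protein (50 nM final) preincubated 30 min at room temperature with biotinylated H3(1-18)K9me3 peptide (50 nM) in PBS pH 7.4, 0.01% Tween-20, then compound added for 30 min. AlphaScreen streptavidin donor/nickel chelate acceptor beads (10 ug/mL final), 30 min dark, luminescence read.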
GCN5L2 inh – GCN5L2 (KAT2A) acetyltransferase inhibition. 390,000 compounds, 0.21% hits. GCN5L2 HAT assay, ThioGlo1 CoA-SH fluorescence. Potency, µM (highest dose often 58.9 µM), for inactives: at the highest dose activity change, negative = inhibition, hits mostly inhibitors. Q92830; further: potency means the concentration at half of the fitted maximal effect; on the % scale 0 is the no-effect control and ±100 the full control effect
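Preincubate 20nM GCN5L2 with compound 15 min, RT → add 50uM ThioGlo1 + 75uM H3(1-25) + 70uM acetyl-CoA → read fluorescence 0 and 20 min. Primary qHTS; fluorescent artifacts likely.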
JMJD2A Tudor – JMJD2A Tudor domain (human) inhibition | AlphaScreen JMJD2A-Tudor / H3K4me3 peptide binding | Potency, µM (highest dose often 114 µM), inactives show at the top dose activity change, negative = inhibition, actives largely listed as inhibitors | 390,000 compounds, 4.4% hits | AID 504339; further: potency means the concentration at half of the fitted maximal effect; on the % scale 0 is the no-effect control and ±100 the full control effect; nearly all actives have a fitted effect of over 50% in size
The depositor's hits bear a star; ? = inconclusive; . = no result given; [ ] = remark or other dose. Unless noted, the call rests on the fitted dose curve; in most records, active means well fitted curve in the direction sought with a large enough effect; inconclusive means small, poorly fitted or top-dose-only effect, or another doubt; inactive means no such curve, though single readings can be large; an effect the other way counts as inactive or inconclusive.

SMILES | PI5P4K alpha inh | PLK1 PBD inh | BAZ2B block | HP1b binding inh | GCN5L2 inh | JMJD2A Tudor
Oc1ccc(/C=N/n2cnn(Cc3ccccc3Cl)c2=S)c(O)c1 | -4.4 | 10.6µM* | -29.1% | -31.1% | -6.1% | ?
COC(=O)c1c(NC(=O)C2=COCCO2)sc(C)c1C | 5.5 | -7.4% | 10.7% | 22.8% | -0.8% | -3.4%
CC1CCc2nn(CC(=O)Nc3cccc(C(F)(F)F)c3)c(=O)cc2C1 (centres undefined) | . | . | 3.6% | 26.3%[57 µM] | 1.3% | -5.8%
COc1cc(/C=N/NC(=O)C(=O)NCc2ccco2)cc(Br)c1O | -20.0 | 4.0% | ? | 3.8% | -8.4% | ?
CC(C)c1ccc(NC(=O)C2CCN(c3ncnc4c3nc3n4CCCCC3)CC2)cc1 | 6.7 | 29.9µM* | -16.7% | -7.9% | -0.9% | ?
CN1c2ccccc2C(C)(C)C12CC(CCl)=NO2 (centres undefined) | 1.0 | -4.9% | -6.1% | 22.6% | 4.5% | -20.7%
Cc1cc(C)c(COc2ccc(/C=N/n3c(C)n[nH]c3=S)cc2)c(C)c1 | 3.3 | ? | ? | ? | -7.6% | 79.4µM*
S=c1[nH]cc(Cc2ccccc2)s1 | -0.9 | ? | -31.8% | ? | -10.0% | 3.98µM*
COc1ccc(NC(c2ccc(F)cc2)c2nnc(-c3ccccc3Cl)o2)cc1Cl (centres undefined) | . | . | ? | 2.5% | -4.6% | -30.5%
O=C(COc1ccccc1CNC[C@H]1O[C@@H](n2ccc(=O)[nH]c2=O)[C@H](O)[C@@H]1O)N1CCCCC1 | 5.0 | 3.2% | . | . | . | .
COc1ccc(/C=N/NC(=O)c2nn(-c3ccccc3)c(=O)c3c(N)scc23)cc1 | . | -19.6% | 39.8µM* | ? | ? | 5.62µM*
Cc1cc(Br)ccc1NC(=O)CN1C(=O)c2cccnc2Sc2ccccc21 | . | . | -3.1% | 49.2% | -2.2% | -3.4%
O=C1OCCN1S(=O)(=O)Nc1ccccc1 | -4.1 | -6.6% | -36.3% | 23.7% | -1.3% | 79.4µM*
COc1ccc2c(c1)nc(SCC(=O)c1cccs1)n2C | . | -24.2% | -18.2%[57.1 µM] | 1.5% | -5.1% | 79.4µM*
O=C(N/N=C\c1c[nH]c2ccccc12)c1ccc(O)cc1 | -73.5* | -19.0% | -2.6% | 27.2% | 9.7% | -15.5%
CCCCC(=O)N(C)c1c(C)nc2ccc(C(=O)N3CCCCC3)cn12 | -2.9 | -6.7% | . | . | . | .
COc1ccc(-c2nc(SCC(=O)Nc3cccc(C(C)=O)c3)n[nH]2)cc1 | . | . | 2.9% | 33.8%[57 µM] | 6.0% | 2.9%
CC(C)OC(=O)c1cc2c(ccn2C)n1CC(=O)N(Cc1ccccc1)c1ccccc1 | 1.6 | -4.8% | 25.1µM* | ? | -10.7% | 17.8µM*
COc1ccc(C(=O)OCC(=O)Nc2ncc([N+](=O)[O-])s2)cc1OC | -77.4* | 9.47µM* | 50.1µM* | ? | ? | 39.8µM*
COc1ccccc1CNC(=O)CCCn1c(=O)c2ccccc2n(Cc2ccccc2C#N)c1=O | . | . | 1.6% | 26.1% | -2.1% | -14.0%
c1ccc(CNc2ncnc3ccccc23)cc1 | 0.6 | -1.0% | -9.8% | 42.3% | -6.4% | -3.8%
COc1ccc(O)c(/C=N/Nc2nc(C)cc(-c3ccccc3)n2)c1 | 18.7 | 2.2% | . | ? | . | 35.5µM*
CCOc1cccc(/C=N/NC(=O)c2ccc3c(c2)OCCO3)c1O | -1.5 | ? | 3.7% | -14.9%[57 µM] | -8.4% | ?
CC(=O)C1=C(O)C(=O)N(Cc2cccnc2)C1c1ccc(O)cc1 (centres undefined) | 0.5 | 26.7µM* | 79.4µM* | 6.3% | 2.5% | -19.5%[11.4 µM]
Cc1ccc(NC(=O)c2sc3nc(CCl)[nH]c(=O)c3c2C)c(C)c1 | -20.0 | ? | -20.1% | 29.0% | -6.4% | -28.5%
SMILES | PI5P4K alpha inh | PLK1 PBD inh | BAZ2B block | HP1b binding inh | GCN5L2 inh | JMJD2A Tudor
c1ccc(NN=C(c2ccccc2)c2cccs2)cc1 | 2.3 | 0.7% | . | . | . | .
O=C(Cn1c(=O)n(CCCS(=O)(=O)C2CCCCC2)c(=O)c2ccccc21)Nc1ccccc1F | . | . | -9.3% | 22.9% | -0.6% | -0.7%
COc1cccc(CNS(=O)(=O)c2c(C(=O)N3CCCC3)c(C)n(C)c2C)c1 | -3.0 | -4.9% | ? | 45.7% | -14.4% | -25.3%
COc1ccc(CN2CCc3cc(OC)c(OC)cc3C2)cc1O | -0.4 | 3.1% | ? | ? | -5.5% | 44.7µM*
CSc1ccc(/C=C/C(=O)OCC(=O)NCC2CCCO2)cc1 (centres undefined) | -5.3 | -6.9% | -5.4% | 19.9% | -8.1% | -7.1%
CC(=O)C1=C(O)C(=O)N(c2ccc(Br)cn2)C1c1ccccc1F (centres undefined) | -3.6 | -3.6% | -10.1% | 47.1% | -13.0% | -11.1%
Cn1c(CSCc2ccc(F)cc2)n[nH]c1=S | -2.8 | -4.0% | -8.9% | 11.2% | -1.1% | 28.2µM*
O=C(O)c1ccc(C2CCCCC2)cn1 | 10.0 | -1.8% | 3.98µM* | 36.0% | -3.8% | 1.58µM*
O=C(COc1cccc2ccccc12)NCc1cccnc1 | 6.4 | -3.3% | 1.2% | 30.7% | -9.1% | -11.4%
S=c1[nH]nc(-c2ccc(Cl)cc2)n1-c1cccnc1 | -8.9 | -5.5% | -15.9% | 42.4% | -0.1% | 8.91µM*
Cc1cc(NC(=O)c2ccc3[nH]c(C)c(C)c3c2)ccn1 | 2.6 | 2.7% | 50.1µM* | 13.5% | 1.4% | -17.1%
COc1ccc(CCNC(=O)COc2cc(O)c3c(c2)OC(C)(C)CC3=O)cc1 | -16.8 | -6.9% | -3.8% | 26.4% | -6.1% | -12.9%
CN(CC(=O)Nc1ccccc1C(F)(F)F)C(=O)C1CCN(C(=O)c2ccc(Cl)cc2)CC1 | 1.3 | -1.6% | 3.1% | 24.1% | -0.4% | -2.1%
O=C(NCCN1CCC(n2c(=O)[nH]c3ccccc32)CC1)c1ccc(Cl)cc1Cl | 2.7 | -7.0% | . | . | . | .
CN(Cc1cnccn1)C(=O)CC1C(=O)NCCN1Cc1ccc(F)cc1Cl (centres undefined) | -5.0 | -10.8% | -10.4% | 19.4% | -27.4% | -13.9%
COc1ccccc1CNC(=O)Cc1ccc(C)cc1 | 2.8 | 4.0% | -10.0% | 21.5% | 2.1% | -14.7%
COc1ccc(Cl)cc1NC(=O)CCS(=O)(=O)c1cccc2nonc12 | . | . | -18.2% | 28.5% | -13.9% | -21.5%
O=C(CN1C(=O)NC(Cc2c[nH]c3ccccc23)C1=O)NCCc1ccccc1 (centres undefined) | -11.8 | -10.8% | 0.7% | 65.6% | -14.9% | -9.8%
O=C(c1ccco1)N1CCN(Cc2ccccc2F)CC1 | 7.1 | -1.7% | ? | ? | -9.7% | 28.2µM*
COc1ccc(C)c2sc(N(CCN(C)C)C(=O)/C=C/c3cccs3)nc12 | 4.2 | 1.2% | 35.5µM* | 2.7% | -0.1% | ?
O=C(OCC(=O)N1CCCC1=O)c1cc2ccccc2o1 | -29.9 | 21.2µM* | 3.2% | -14.4%[57 µM] | -4.2% | -28.4%
O=C(/C=C/c1ccco1)c1cccc([N+](=O)[O-])c1 | -72.9* | -20.2% | . | ? | . | 35.5µM*
C[C@@H]1NC(=O)N[C@@H]1CCCCCC(=O)O | 0.0 | 0.0% | . | ? | . | 1µM*
